# High-throughput results: PubChem, several laboratories
# Rows were chosen to be rich in hits. Some 6.7% of all compounds tested hit in one or more screens of this group.
# Anthrax LF prot = inhibitors of Bacillus anthracis lethal factor protease. inhibition, % at 10 µM. P15917. multiplex microsphere protease cleavage assay, LF. hit rate 0.12% among 360,000; also: plate controls were buffer without enzyme for full effect and enzyme alone for no effect
# Target sequence (P15917 whole entry, looked up): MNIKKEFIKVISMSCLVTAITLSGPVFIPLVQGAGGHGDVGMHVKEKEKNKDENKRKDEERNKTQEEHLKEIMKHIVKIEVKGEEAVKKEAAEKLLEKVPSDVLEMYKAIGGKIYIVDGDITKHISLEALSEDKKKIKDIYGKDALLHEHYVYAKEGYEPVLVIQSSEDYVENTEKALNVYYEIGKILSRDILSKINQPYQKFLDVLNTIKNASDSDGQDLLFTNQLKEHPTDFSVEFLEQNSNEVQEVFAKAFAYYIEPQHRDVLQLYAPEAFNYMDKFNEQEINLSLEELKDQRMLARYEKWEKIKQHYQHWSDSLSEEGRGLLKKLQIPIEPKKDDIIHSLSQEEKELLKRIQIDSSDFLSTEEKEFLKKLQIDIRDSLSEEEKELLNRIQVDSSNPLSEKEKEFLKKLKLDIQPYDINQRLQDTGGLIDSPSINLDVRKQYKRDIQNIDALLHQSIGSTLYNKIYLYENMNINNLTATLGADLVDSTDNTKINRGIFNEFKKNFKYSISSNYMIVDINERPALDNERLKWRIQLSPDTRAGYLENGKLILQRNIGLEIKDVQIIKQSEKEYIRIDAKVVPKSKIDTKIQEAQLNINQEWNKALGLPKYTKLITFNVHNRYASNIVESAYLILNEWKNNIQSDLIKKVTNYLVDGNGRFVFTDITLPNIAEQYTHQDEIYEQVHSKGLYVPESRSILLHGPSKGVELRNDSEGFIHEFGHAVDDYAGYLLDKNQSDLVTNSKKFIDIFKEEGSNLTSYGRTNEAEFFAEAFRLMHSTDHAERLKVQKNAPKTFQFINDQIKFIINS
# FBA Mtb inh = Mtb fructose-bisphosphate aldolase inhibition; purified M. tuberculosis FBA, fluorescence read-out; inhibition, % at 1 µM; hit rate 2.3% among 360,000; AID 588726; in the data active = inhibition above about 27%;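 also: 0% = vehicle and 100% = reference inhibitor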
# BoNT F protease = inhibitors of Botulinum neurotoxin F light chain protease | Multiplex microsphere protease cleavage assay, flow cytometry | inhibition, % at 10 µM | hit rate 0.22% among 360,000 | AID 588497; in the data active = inhibition above about 35%, passing the limit was not always enough; inconclusive = no clear call, values can overlap the other calls; also: plate controls were buffer without enzyme for full effect and enzyme alone for no effect
# BoNT A protease = BoNT A light chain protease inhibition; multiplex microsphere protease substrate cleavage, flow cytometry; inhibition, % at 10 µM; hit rate 0.17% among 360,000; AID 588499; also: plate controls were buffer without enzyme for full effect and enzyme alone for no effect
# GDH-TPI inh = inhibits GDH-TPI coupling enzymes, artifact for Mtb FBA screen. GDH-TPI coupled enzyme counterscreen, NADH absorbance. inhibition, % at 4.8 µM. hit rate 1.2% among 360,000; in the data active = inhibition above about 30%;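 also: 0% = DMSO wells and 100% = wells lacking the enzyme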
# Autofluor counter = compound fluorescence in toxin protease inhibitor counterscreen; hit rate 3.1% among 360,000; compound autofluorescence counterscreen, microsphere flow cytometry; hits give high values; AID 624483; fluorescence intensity (test concentration not listed); in the data active = fluorescence intensity above about 16000; inconclusive = no clear call, values can overlap the other calls
# The depositor's hits bear a star; ? = inconclusive; nt = no result shown; + = active, no number. Rule as the data show it, unless noted: active = inhibition above about 30%; inconclusive = no clear call, values can overlap the other calls; inactive = below that.
SMILES,Anthrax LF prot,FBA Mtb inh,BoNT F protease,BoNT A protease,GDH-TPI inh,Autofluor counter
NC(=O)CSc1nnc(-c2cccc(S(=O)(=O)N3CCCCC3)c2)o1,4.9,3.0,-5.1,0.5,13.0,3280
Cc1c(-c2c(C#N)c(N)nc3c2CCCCCC3)cnn1C,-1.1,+,2.6,-0.9,14.9,4976
O=C(/C=C/c1ccccc1Cl)NCc1ccccc1,-0.5,-0.5,-0.3,-0.1,-3.1,20859*
Cc1ccccc1N1C(S)=C(C#N)C(=O)NC1c1ccco1 (stereo not drawn),-9.2,5.9,2.0,1.0,5.6,3224
C=CCOc1cccc(C2C(C(=O)c3ccco3)=C(O)C(=O)N2Cc2ccncc2)c1 (stereo not drawn),2.8,-0.9,-3.1,0.8,14.7,4638
CCOC(=O)N1CCN(C(=O)CN(c2cccc(OC)c2)S(C)(=O)=O)CC1,3.7,-2.5,3.6,?,12.6,19270*
CCOC(=O)c1cc(-c2ccc(F)cc2)nc2c1c(=O)[nH]c(=O)n2Cc1ccccc1,1.9,2.7,6.8,5.2,3.8,3466
CCOC(=O)C1CCN(C=Nc2cc(C)on2)CC1,-3.8,+,-1.9,-1.1,8.1,3206
COc1ccc(CC(=O)Nc2ccc(S(=O)(=O)Nc3nc(C)cc(C)n3)cc2)cc1,-5.1,1.8,2.7,2.2,-3.1,19652*
CCOc1ccccc1NC(=O)c1ccccc1NC(=O)c1ccco1,1.7,-9.4,4.8,-0.2,0.4,3620
CCCn1c(=N)c(S(=O)(=O)c2ccc(F)cc2)cc2c(=O)n3ccccc3nc21,-0.8,23.0,0.7,4.1,4.5,4981
COc1ccc(OC)c(CN2CCN(Cc3cc(=O)oc4cc(O)ccc34)CC2)c1,1.4,114.7*,-10.8,-0.2,10.5,3684
COC(=O)/C=c1/s/c(=C(/C#N)C(=O)N2CCOCC2)n(-c2ccccc2)c1=O,nt,2.5,nt,nt,39.9*,nt
COc1cnc(-c2ccccn2)nc1Sc1ccc(Cl)cc1,-1.7,-1.2,-6.0,?,-1.8,21806*
Cc1ccc(-n2cc(CNCC3CC(=O)N(C4CC4)C3)c(-c3cccc(C)c3)n2)cc1 (stereo not drawn),2.4,3.0,-8.1,0.6,14.3,4548
COc1ccc(C(=O)NCc2ccccc2CN2CCCC2)cc1S(=O)(=O)Nc1ccc(C)cc1,?,-0.5,?,-19.7,0.0,?
O=[N+]([O-])c1ccccc1S(=O)(=O)N1CCCCC1,-0.3,-0.6,1.1,-0.1,2.6,7200
Cn1cccc1/C=C1\C(=O)NC(=O)N(Cc2ccccc2Cl)C1=O,-1.7,-5.4,-1.2,-0.5,0.6,2465
CC1(C)Cc2cccc(OCC(=O)O)c2O1,5.1,3.7,10.3,0.3,8.7,4574
CN(C(=O)Nc1ccc(Cl)cc1)c1c2c(nn1C)CCCC2,-3.3,-1.2,-6.5,?,1.2,23809*
CC(C)(C)OC(=O)N1CCC(CNC(=O)c2ccccc2)CC1,-4.7,1.2,-0.7,-1.0,8.9,4515
COc1ccc(-c2nc(C#N)c(N3CCOCC3)o2)cc1OC,1.4,+,2.3,-0.2,11.8,2869
CCOC(=O)CSc1ncc(OC)c(Sc2ccc(OC)cc2)n1,0.4,-2.1,0.6,-0.1,-9.5,20771*
CCCCn1c(-c2ccncc2)nc2c1c(=O)[nH]c(=O)n2CC(C)C,-4.4,2.6,3.1,0.2,8.5,3115
Cc1ccc(N2CC(C(=O)OCC(=O)C(C)(C)C)CC2=O)cc1 (stereo not drawn),-4.0,0.8,-1.6,0.0,-3.0,23049*
SMILES,Anthrax LF prot,FBA Mtb inh,BoNT F protease,BoNT A protease,GDH-TPI inh,Autofluor counter
O=C(Nc1ccccc1N1CCN(C(=O)c2ccc(Cl)cc2)CC1)c1cc2ccccc2o1,2.3,4.3,7.0,0.9,14.3,4183
CC(=O)Nc1ccc(NC(=O)CCCCCN2C(=O)c3ccccc3C2=O)cc1,-5.6,-1.6,4.4,3.7,-9.5,18712*
CS(=O)(=O)N(CC(=O)N1CCCC1)c1ccc(Cl)cc1Cl,21.1,-0.3,4.1,1.9,-3.9,2937
Cc1cc(C(=O)CSC(C)c2nc3ccccc3c(=O)[nH]2)c(C)n1C (stereo not drawn),-6.6,2.9,15.3,0.6,7.8,4511
Cc1ccc(NC(=O)COc2ccc(/C=N/NC(=O)CSCc3ccccc3)cc2)cc1,0.2,1.8,-1.2,-0.5,6.6,22872*
O=C(Cn1c(=O)oc2cc(S(=O)(=O)N3CCCC3)ccc21)N1CCN(c2ccccc2)CC1,-7.2,3.3,-1.3,-1.4,-4.3,4144
CCc1cc(=O)oc2c(CN3CCN(C)CC3)c(O)c(Cl)cc12,-3.9,+,3.2,1.5,44.4*,15420
CCOC(=O)C1(C)CCN1C(=O)c1ccc(OC)cc1 (stereo not drawn),0.8,-4.9,-2.0,-0.2,-7.3,3656
N#Cc1c(N)nc(SCC(=O)C23CC4CC(CC(C4)C2)C3)c(C#N)c1-c1ccc(Cl)cc1,0.9,9.3,-0.7,-0.2,5.4,2861
CCOC(=O)C1CCN(c2ncnc3c2[nH]c2cccc(OC)c23)CC1,2.7,124.7*,-4.6,-0.1,27.1,3131
CC(=O)C(=Nc1ccc(Cl)cc1Cl)NNc1cccc(Cl)c1,-6.7,0.9,-6.9,0.3,31.0*,3362
COC(=O)CSC1=C(C#N)C(=O)NC(c2ccccc2)S1 (stereo not drawn),-1.2,-6.6,-6.8,0.1,40.9*,3330
Cc1ccc(S(=O)(=O)N2CCN(S(=O)(=O)c3ccc(C)cc3)C3OCCOC32)cc1 (stereo not drawn),-1.1,1.7,-2.0,-1.5,6.6,16671*
Cc1c(CCC(C)C)c(=O)n2c([nH]c3ccccc32)c1C#N,-0.5,23.5,3.7,-0.2,3.3,3209
O=C(COC(=O)/C=C/c1ccc(Cl)cc1)Nc1cccc(S(=O)(=O)NC2=NCCCCC2)c1,-1.3,-1.9,-5.3,-0.1,-9.6,4060
c1ccc(COc2ccc(CNCc3cccs3)cc2)cc1,-4.2,-2.4,-15.4,-1.7,-0.6,20591*
COCc1c(C(=O)OC)nnn1-c1ccccc1,-1.8,1.6,1.7,?,7.3,22960*
O=C(N/N=C/c1cccs1)C(=O)Nc1cccc(Cl)c1,0.7,-2.2,6.5,0.4,20.2,2073
O=C(NC(=S)NCCN1CCOCC1)c1ccc(Cl)cc1,0.9,-2.2,54.4*,5.5,1.6,2220
CN1CCN(S(=O)(=O)c2ccc3c(c2)C(C)(C)C(=O)N3C)CC1,-12.3,-1.9,0.9,-0.3,-1.4,5093
CCc1cc(=O)oc2c(CN3CCN(C)CC3)c(O)ccc12,14.0,+,7.5,0.6,18.4,3530
CCn1cc(C(=O)NCc2ccco2)c(=O)c2cc(S(=O)(=O)N3CCC(C)CC3)ccc21,-11.2,-1.4,0.4,1.6,7.3,20447*
O=C(COn1nnc2ccc(S(=O)(=O)N3CCOCC3)cc21)NCc1cccc(Cl)c1,-2.4,-3.0,14.4,0.5,-10.1,3505
COc1ccc(-n2c(O)c(C(C)=NCCCn3ccnc3)c(=O)[nH]c2=O)cc1,0.9,-0.1,-5.9,-2.4,15.5,17270*
